A short description of test [1]: optical density shifts of acrAB sulA E. coli – strain DRC41, OD650, 48 h, E. coli filamentation inducer project, primary screen (AID 1152).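 Further: E. coli MC1000 strain DRC41 lacking acrAB efflux pump and sulA.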 Conditions: higher = more signal, called active from +8 up or from −8 down.
The nature of test [2]: probe aLefty1 binding on compound microarray – biochemical, small-molecule microarray, 635/667 nm fluorescence, primary screen (AID 1153).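 Further: score merges spot fluorescence with signal-to-noise ratio from the scanned slide images.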 Conditions: higher = more signal.
Test [3] can be described thus: plasmodial surface anion channel blockers, osmotic lysis – cell-based, P. falciparum Indochina, OD700, 1 h, primary screen (AID 1154). The note with it: P. falciparum Indochina infected RBC osmotic lysis, higher = more signal, called active from +8 up or from −8 down.
Test [4] in a line: plasmodial surface anion channel blockers, osmotic lysis – cell-based, P. falciparum Indochina, OD700, 2 h, primary screen (AID 1155).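 Further: lysis reports solute entry through the parasite surface anion channel PSAC.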 The note with it: P. falciparum Indochina infected erythrocytes, higher = more signal, called active from +8 up or from −8 down.
Test [5] can be described thus: changes in parasitized red cell lysis, either direction – P. falciparum Indochina, OD700, 3 h, PSAC antagonist project, primary screen (AID 1156). Conditions: P. falciparum-infected erythrocytes, osmotic lysis, higher = more signal, called active from +8 up or from −8 down.
A short description of test [6]: plasmodial surface anion channel blockers, osmotic lysis – cell-based, P. falciparum Indochina, OD700, 18 h, primary screen (AID 1157). Conditions: P. falciparum Indochina infected erythrocytes, osmotic lysis OD700, 18 h; higher = more signal, called active from +8 up or from −8 down.
The nature of test [7]: S6 kinase pathway phospho-S6 level changes – cell-based, A549, cytoblot, luminescence, serum-stimulated, primary screen (AID 1158).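 Further: serum-stimulated A549 lung adenocarcinoma cells; signal is phosphorylated S6 detected by cytoblot immunostaining with HRP secondary.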 Conditions: 5 h, higher = more signal.
Test [8] concerns the target NADPH oxidase 2 (Homo sapiens) (UniProt P04839). The test is described as follows: compounds shifting NOX2 Amplex Red fluorescence – cell-based, HEK293-NOX2, PMA-stimulated, NOX inhibitor project, primary screen (AID 1159). Further: test concentration not given here. The note with it: 45 min, higher = more signal, called active from +8 up or from −8 down.
Test [9] deals with NADPH oxidase 4 (Homo sapiens) (UniProt Q9NPH5). The test is described as follows: compounds shifting NOX4 Amplex Red fluorescence – cell-based, HEK293-NOX4, tetracycline-induced, NOX inhibitor project, primary screen (AID 1160). The note with it: HEK293-NOX4, Amplex Red H2O2 fluorescence, 45 min; higher = more signal, called active from +8 up or from −8 down.
Chain of NADPH oxidase 4 (Homo sapiens) (Q9NPH5 whole entry, looked up): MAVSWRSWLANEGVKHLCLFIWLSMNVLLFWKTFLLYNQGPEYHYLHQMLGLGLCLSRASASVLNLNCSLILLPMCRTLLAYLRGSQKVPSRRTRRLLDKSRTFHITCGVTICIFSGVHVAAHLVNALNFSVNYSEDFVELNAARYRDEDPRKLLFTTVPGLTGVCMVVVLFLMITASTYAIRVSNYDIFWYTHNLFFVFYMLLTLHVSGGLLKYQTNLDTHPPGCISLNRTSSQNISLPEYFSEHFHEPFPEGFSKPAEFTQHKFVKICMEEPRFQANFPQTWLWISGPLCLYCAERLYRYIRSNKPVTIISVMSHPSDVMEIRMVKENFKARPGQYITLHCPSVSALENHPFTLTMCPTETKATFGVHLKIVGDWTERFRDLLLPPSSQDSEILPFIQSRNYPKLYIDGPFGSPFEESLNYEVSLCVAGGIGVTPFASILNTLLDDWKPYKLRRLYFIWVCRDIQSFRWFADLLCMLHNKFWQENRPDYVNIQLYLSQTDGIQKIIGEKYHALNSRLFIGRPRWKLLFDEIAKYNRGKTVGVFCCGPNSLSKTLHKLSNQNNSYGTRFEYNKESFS
In test [10] the target is NADPH oxidase 5 (Homo sapiens) (UniProt Q96PH1). The test is described as follows: compounds shifting NOX5 Amplex Red fluorescence – cell-based, HEK293-NOX5, NOX inhibitor project, primary screen (AID 1161). The note with it: HEK293-NOX5, ionomycin, 45 min, higher = more signal.
Chain of NADPH oxidase 5 (Homo sapiens) (Q96PH1 whole entry, looked up): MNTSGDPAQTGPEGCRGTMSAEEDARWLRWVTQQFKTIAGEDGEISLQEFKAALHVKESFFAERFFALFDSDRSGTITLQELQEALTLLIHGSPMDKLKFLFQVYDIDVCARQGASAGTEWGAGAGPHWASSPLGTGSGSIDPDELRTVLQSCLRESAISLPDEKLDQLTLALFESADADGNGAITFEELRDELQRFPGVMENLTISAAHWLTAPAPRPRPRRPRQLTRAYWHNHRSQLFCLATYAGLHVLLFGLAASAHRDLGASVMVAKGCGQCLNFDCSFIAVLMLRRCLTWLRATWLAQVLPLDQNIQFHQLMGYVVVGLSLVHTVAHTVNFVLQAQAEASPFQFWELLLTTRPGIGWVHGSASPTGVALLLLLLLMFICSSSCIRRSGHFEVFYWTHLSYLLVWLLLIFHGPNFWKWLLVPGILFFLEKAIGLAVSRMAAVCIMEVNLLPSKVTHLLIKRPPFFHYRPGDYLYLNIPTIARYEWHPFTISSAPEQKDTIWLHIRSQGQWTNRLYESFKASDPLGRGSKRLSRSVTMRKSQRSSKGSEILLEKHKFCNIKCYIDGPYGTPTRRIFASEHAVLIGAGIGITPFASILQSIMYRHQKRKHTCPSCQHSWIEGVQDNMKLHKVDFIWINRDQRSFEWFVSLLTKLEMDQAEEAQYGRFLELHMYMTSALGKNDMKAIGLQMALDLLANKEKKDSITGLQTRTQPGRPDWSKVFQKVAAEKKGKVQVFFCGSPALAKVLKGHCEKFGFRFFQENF
Test [11] is described as follows: compound effects on lung adenocarcinoma cell viability – A549, calcein-AM fluorescence, 48 h, basal, profiling panel (AID 1162). Further: test concentration not given here. Conditions: higher = more signal.
The nature of test [12]: compound effects on differentiated 3T3-L1 adipocyte viability – cell-based, 3T3-L1 adipocytes, calcein-AM fluorescence, 48 h, basal, profiling panel (AID 1163). Further: test concentration not given here. The note with it: 3T3-L1 adipocytes viability, higher = more signal.
Test [13] can be described thus: compound effects on hepatocellular carcinoma cell viability – HepG2, calcein-AM fluorescence, 48 h, basal, profiling panel (AID 1164). Further: test concentration not given here. The note with it: higher = more signal.
The nature of test [14]: compound effects on multiple myeloma cell viability – MM1S, calcein-AM fluorescence, 48 h, basal, profiling panel (AID 1165). Further: test concentration not given here. Conditions: higher = more signal.
Test [15] can be described thus: calcein-AM signal in unstimulated myeloma cells – cell-based, calcein-AM fluorescence, 48 h, PK04 Diversity Set, profiling panel (AID 1166).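 Further: cells grown under basal conditions without added stimulus; test concentration not given here.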 The note with it: RPMI8226 myeloma viability, higher = more signal.
A short description of test [16]: JC-1 mitochondrial signal, unstimulated HepG2 cells – cell-based, JC-1 fluorescence, 24 h, 100 nL compound, profiling panel (AID 1167). Further: test concentration not given here. The note with it: HepG2 mitochondrial potential, higher = more signal.
Test [17] can be described thus: JC-1 mitochondrial signal, unstimulated adipocytes – cell-based, JC-1 fluorescence, 3T3-L1 adipocytes, 24 h, 100 nL compound, profiling panel (AID 1168). Further: test concentration not given here. The note with it: JC-1 mitochondrial fluorescence, higher = more signal, called active from +8 up or from −8 down.
A short description of test [18]: JC-1 mitochondrial signal, unstimulated myeloma cells – cell-based, JC-1 fluorescence, RPMI8226, 24 h, 100 nL compound, profiling panel (AID 1169). Further: test concentration not given here. The note with it: JC-1 mitochondrial potential fluorescence, higher = more signal.
A short description of test [19]: JC-1 mitochondrial signal, unstimulated MM1S myeloma – cell-based, JC-1 fluorescence, 24 h, 100 nL compound, profiling panel (AID 1170). Further: test concentration not given here. Conditions: MM1S mitochondrial potential, higher = more signal.
Test [20] in a line: resazurin metabolic signal in A549 cells – cell-based, resazurin fluorescence, 24 h, PK04 Diversity Set, profiling panel (AID 1171). Further: test concentration not given here. Conditions: A549 viability, higher = more signal, called active from +8 up or from −8 down.

SMILES strings stand for the structures. Calls of active or inactive are those of the source.

The source of these data is PubChem BioAssay.

Chain of NADPH oxidase 2 (Homo sapiens) (P04839 whole entry, looked up): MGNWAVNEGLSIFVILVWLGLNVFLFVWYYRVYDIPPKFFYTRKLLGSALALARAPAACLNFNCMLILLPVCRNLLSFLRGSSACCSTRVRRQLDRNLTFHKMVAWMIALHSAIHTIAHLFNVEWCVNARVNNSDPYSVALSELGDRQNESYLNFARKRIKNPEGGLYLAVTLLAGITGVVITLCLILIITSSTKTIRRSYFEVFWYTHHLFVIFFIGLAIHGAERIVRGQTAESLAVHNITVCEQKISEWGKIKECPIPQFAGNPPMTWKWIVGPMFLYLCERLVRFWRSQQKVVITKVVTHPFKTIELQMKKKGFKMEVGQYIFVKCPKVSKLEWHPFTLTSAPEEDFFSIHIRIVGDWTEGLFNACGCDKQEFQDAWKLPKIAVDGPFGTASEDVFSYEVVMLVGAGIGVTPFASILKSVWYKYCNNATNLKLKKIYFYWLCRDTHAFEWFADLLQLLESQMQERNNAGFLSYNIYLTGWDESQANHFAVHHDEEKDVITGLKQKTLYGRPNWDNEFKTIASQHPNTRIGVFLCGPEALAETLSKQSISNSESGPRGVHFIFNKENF

On to `CCOC(=O)[C@H]1C/C=C/C[C@H](C(=O)OCC)C(=O)O[C@H]2[C@@H](OC)O[C@H](CO)[C@@H](OC(=O)Nc3ccc(OC)cc3)[C@@H]2OC1=O`, for which the z-score in test [1] was 1.04 (inactive); in test [3] it was 0.736 (inactive); in test [4] it was -0.0928 (inactive); in [5], -0.0986 (inactive); in [6] it was 0.385 (inactive); in test [7], -0.0056. Besides, the z-score in test [8] was -2.43 (inactive); in [9], -1.29 (inactive); in test [10] it was -1.99; in test [11] it was 2.98; in [12] it was 0.202; in test [13], 1.12. For the same compound, the z-score in [14] is -0.465; in [15] it was -0.274; in [16] it was 1.89; in [17] it was 1.84 (inactive); in [18], -0.292; in test [19], -0.998. In addition, the z-score in test [20] was -1.29 (inactive). In [2], this compound yielded a composite z-score of 0.104.

In the case of `NC(=O)N1C(=O)C2C(C1=O)C1C=C(CCCO)C2C(c2cccs2)N1Cc1cc2c(cc1Br)OCO2` (stereo not given), the z-score in test [1] is 0.0978 (inactive); in [3] it was 17.7 (active); in test [4], 2.3 (inactive); in test [5] it was 0.865 (inactive); in test [6], 0.872 (inactive); in test [7], 0.413. In addition, the z-score was -0.848 (inactive) in [8]; -0.662 (inactive) in [9]; -1.1 in test [10]; 0.89 in test [11]; 1.46 in [12]; 0.78 in test [13]. Also, the z-score was 0.0067 in [14]; 0.695 in [15]; 1.01 in test [16]; 0.111 (inactive) in [17]; -0.11 in test [18]; -0.214 in test [19]. Besides, in test [20], the z-score is 0.514 (inactive). Besides, the composite z-score in test [2] came out at 0.254.

In the case of `CO[C@H]1O[C@H](CO)[C@@H](OC(=O)c2ccc(Br)cc2)[C@@H]2OC(=O)[C@@H](Cc3ccc4ccccc4c3)C/C=C/C[C@H](Cc3ccc4ccccc4c3)C(=O)O[C@@H]12`, the z-score was 0.689 (inactive) in [1]; 2.52 (inactive) in test [3]; -0.503 (inactive) in [4]; -1.15 (inactive) in test [5]; -2.1 (inactive) in test [6]; 1.74 in test [7]. The z-score in [8] was 1.76 (inactive); in [9], 0.00292 (inactive); in test [10], -1.77; in [11], 1.12; in [12], 1.26; in test [13], 0.564. Moreover, the z-score is -0.0385 in test [14]; -0.21 in test [15]; -0.122 in test [16]; 0.497 (inactive) in [17]; -0.299 in test [18]; -0.179 in test [19]. Also, the z-score in test [20] was -1.41 (inactive). In test [2], this compound gave a composite z-score of -0.113.

`COc1cc2c(cc1O)C(C)N(Cc1cc3c(cc1Br)OCO3)CC2` (stereo not given): the z-score was 1.2 (inactive) in test [1]; 2.87 (inactive) in test [3]; 0.551 (inactive) in test [4]; 0.117 (inactive) in [5]; 0.401 (inactive) in [6]; 0.36 in [7]. The z-score in [8] is -3.74 (inactive); in [9], -2.96 (inactive); in [10], -2.91; in test [11], -0.279; in test [12], 0.453; in [13], -0.346. The z-score in [14] is -0.981; in test [15], -0.308; in test [16], -0.378; in test [17], 0.168 (inactive); in [18] it was -0.481; in test [19] it was 0.71. Also, the z-score in test [20] was -0.807 (inactive). The same compound had a composite z-score in test [2] of -0.0196.

In the case of `O=C1OCC=C[C@H]2OC34C=CCN(Cn5nnc6ccccc65)C(=O)[C@H]3N(CCCCCCO)C(=O)[C@@H]4[C@@H]12` (stereo not given in full), the z-score in test [1] is -0.169 (inactive); in test [3], 1.99 (inactive); in [4] it was 0.89 (inactive); in test [5], 1.15 (inactive); in [6], 0.648 (inactive); in test [7], -0.394. Also, the z-score is 1.77 (inactive) in test [8]; -0.17 (inactive) in test [9]; 2.24 in test [10]; -0.4 in test [11]; 0.352 in test [12]; 0.226 in test [13]. Further, the z-score in test [14] is 1.15; in test [15], 0.447; in [16], -0.688; in [17] it was -0.0324 (inactive); in [18], -0.638; in test [19], -0.467. Besides, in test [20], the z-score is -0.402 (inactive). Moreover, the composite z-score in test [2] is 0.32.

As to `CC(C)N1C(=O)[C@@]2(c3ccc([N+](=O)[O-])cc3)CC(=O)N(C3CCCCC3)[C@@H]2c2ccc(CO)cc21`, the z-score in [1] was 0.0586 (inactive); in test [3], -0.716 (inactive); in test [4], -0.465 (inactive); in test [5], -0.393 (inactive); in test [6] it was -0.334 (inactive); in test [7], 0.254. Further, the z-score was -0.898 (inactive) in test [8]; -0.363 (inactive) in test [9]; -0.316 in test [10]; -0.0841 in [11]; -0.0435 in test [12]; -0.647 in test [13]. Also, the z-score is -0.331 in test [14]; 0.311 in [15]; -0.0357 in test [16]; -0.14 (inactive) in [17]; -0.0593 in test [18]; -0.843 in [19]. Also, in test [20], the z-score is 2.09 (inactive). Further, the composite z-score in test [2] is -0.672.

Take `Cc1ccc(S[C@]2(C(=O)NCCN3CCOCC3)CC(=O)N(Cc3ccccc3C(F)(F)F)[C@@H]2c2ccc(CO)cc2I)cc1`: the z-score in test [1] is 0.0143 (inactive); in test [3], 4.93 (inactive); in [4], 0.636 (inactive); in [5], 2.03 (inactive); in test [6] it was 0.278 (inactive); in test [7], 0.155. The z-score was 2.82 (inactive) in [8]; -0.659 (inactive) in test [9]; 1.61 in test [10]; -0.209 in test [11]; -0.292 in test [12]; -0.695 in [13]. For the same compound, the z-score in test [14] was -2.85; in test [15], -2.15; in [16], -0.178; in test [17] it was -1.03 (inactive); in test [18], -0.793; in [19], -2.36. Besides, the z-score in [20] was 0.683 (inactive). The same compound gave a composite z-score in test [2] of 0.114.

On to `CC(C)(C)OC(=O)CC[C@]1(C(=O)O)N=C(c2ccc(OCCCO)cc2)O[C@H]1c1ccccc1CN=[N+]=[N-]`, for which the z-score in test [1] is 0.59 (inactive); in [3], 16.3 (active); in [4], 1.36 (inactive); in test [5], 0.0614 (inactive); in [6], 0.594 (inactive); in test [7], 0.172. Further, the z-score in [8] was 0.433 (inactive); in test [9], 1.01 (inactive); in test [10] it was 1; in test [11] it was 0.61; in test [12] it was -0.788; in test [13] it was 0.682. The z-score in test [14] was 0.519; in test [15], 0.375; in test [16], 1.43; in [17], 1.05 (inactive); in test [18], -0.697; in [19] it was -0.738. The z-score in test [20] is -0.245 (inactive). For the same compound, the composite z-score in test [2] amounted to 0.0355.

On to `C[N+](C)(C)CCCC[C@@H]1NC(=O)[C@@H]2C[C@H](C(=O)O)[C@H](c3ccc(O)cc3)N2C1=O`, for which the z-score in test [1] was -0.105 (inactive); in [3] it was 0.277 (inactive); in test [4] it was 0.156 (inactive); in test [5] it was -0.0003 (inactive); in test [6], 0.0583 (inactive); in [7] it was 0.423. For the same compound, the z-score in [8] is -0.0831 (inactive); in test [9] it was -0.223 (inactive); in test [10] it was 0.903; in [11], -0.643; in test [12] it was 0.422; in test [13] it was 0.914. In addition, the z-score is 0.379 in test [14]; -0.0923 in test [15]; 0.0942 in test [16]; -0.907 (inactive) in test [17]; -0.142 in test [18]; -0.454 in [19]. For the same compound, the z-score in test [20] was -0.246 (inactive). In test [2], this compound gave a composite z-score of -0.248.
